Data on 24 compounds can be found in PubChem BioAssay (Tox21).

Molecules are shown by their SMILES. Results filed as inconclusive are left out. Active and inactive are the calls of the source. Calls follow the shape of the dose curve; as a rule, active = well fitted activation curve with a large enough effect in the repeat runs; inconclusive = weak or mixed curves; inactive = flat fitted curve, though single readings scatter.
% is scaled to controls: 0 for no effect and ±100 for the full control effect; potency is read from the fitted curve at half-maximal effect.

One assay is described as follows: A CellTox Green Cytotoxicity Assay to monitor cytotoxicity in HEK293 cells - 32 hour (AID 1224881). Also: nearly all actives have a fitted effect of over 40% in size. As to conditions: CellTox Green fluorescence; series mostly up to 76.8 µM; cytotoxicity increase: at the top concentration. In outline:
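Nonlytic real-time cytotoxicity: HEK293 + CellTox Green reagent plated, 5 h preincubation, pintool compound addition (23 nL in DMSO), 37 C for 40 h, fluorescence measured at successive time points.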
On to `O[C@@H](c1cc(C(F)(F)F)nc2c(C(F)(F)F)cccc12)[C@H]1CCCCN1`, for which the Potency was 23.9 µM (active). As to `CC(C)=C1CC[C@@H](C)CC1=O`, the “cytotoxicity increase” value is -1.79% (inactive). On the same count and under the same terms, to `SCCCCCCCCS` belongs 2.56% (inactive).

The nature of a further assay: A CellTox Green Cytotoxicity Assay to monitor cytotoxicity in HepG2 cells - 0 hour (AID 1224882). Also: nearly all actives have a fitted effect of over 35% in size. The conditions noted are these: CellTox Green fluorescence; series mostly up to 76.8 µM; cytotoxicity: at the top concentration. In a few lines:
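Read-out is fluorescence of a cyanine dye excluded from live cells that stains DNA of dead HepG2 cells, with signal proportional to cytotoxicity. Plates were read at 0, 8, 16, 24, 32 and 40 h after compound addition.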
Turning to `CCC(=O)CC(C)CC` (centres undefined), the cytotoxicity was 11.3% [at 0.29 µM] (inactive).

As to `Oc1c(Br)cc(Br)c2cccnc12`, the “cytotoxicity” value was 1.16% [at 35.3 µM] (inactive). On the same count and under the same terms, to `CCCOc1sc(C(=O)N2CCC(c3cc(CN)ccc3F)CC2)c(C)c1Br` belongs 4.19% (inactive); to `O=S(O)O`, -14.5% [at 15.8 µM] (inactive); to `NCCCCCCNCCCCCCN`, -1.61% (inactive). With `C=CC/C=C/C/C=C/C/C=C/C`, the “cytotoxicity” value is 0.286% (inactive). `CC(NCCC(c1ccccc1)c1ccccc1)c1ccccc1` (centres undefined): the “cytotoxicity” value was -1.86% [at 35.3 µM] (inactive). The same measure, in the same setting: next, `CCCCCCCCCCCCCCCC`: 0.351% (inactive); `CCc1cccc(CC)c1NC(=O)C(=O)O`: 0.467% (inactive). Consider `CN1[C@@H]2CC[C@H]1CC(OC(=O)C(CO)c1ccccc1)C2` (some centres undefined), for which the Potency result was “inactive”.

With `CC(COC(=O)c1ccccc1)OC(=O)c1ccccc1` (centres undefined), the “cytotoxicity” value was -0.68% (inactive). Consider `COC(=O)CC(C)CCC=C(C)C` (centres undefined), for which the “cytotoxicity” value is 6.55% (inactive). Same read-out and setting: to `CCCCCCCC(=O)OCC` belongs 11.3% (inactive); to `CCOC(/C=C(\C)CCC=C(C)C)OCC`, -4.75% (inactive); to `CCCCCCCCCCCCCCNCCO`, -2.56% [at 35.3 µM] (inactive). Same read-out and setting: to `O=C1c2c(O)ccc(O)c2C(=O)c2c(NCCNCCO)ccc(NCCNCCO)c21` belongs -44.1% [at 35.3 µM] (inactive). Consider `Cc1c(-c2ccc(O)cc2)n(Cc2ccc(OCCN3CCCCCC3)cc2)c2ccc(O)cc12`, for which the “cytotoxicity” value was 3.86% [at 35.3 µM] (inactive). Consider `C=CC(C)(CCC=C(C)C)OC(=O)/C=C/c1ccccc1` (centres undefined), for which the Potency was 27.5 µM (active). Consider `CCCCC(CC)COC(=O)c1ccc(O)cc1` (centres undefined), for which the Potency entry is “inactive”. Turning to `Cc1c(C(=O)O)cccc1[N+](=O)[O-]`, the “cytotoxicity” value was -1.82% (inactive). As to `Clc1ccccc1CN1CCc2sccc2C1`, the “cytotoxicity” value was -5.22% [at 35.3 µM] (inactive).
